Results published in PubChem BioAssay AID1851 (National Center for Advancing Translational Sciences (NCATS), 2009).
Among all 16,000 compounds or so, about 5,700 (36%) were called active. Roughly 24% stayed inconclusive and do not appear here. Calls come from the whole dose curve; as a rule, active = well fitted curve in the direction sought with a large enough effect; inconclusive = small, poorly fitted or top-dose-only effect, or effect the other way; inactive = no such curve, though single readings can be large or run the other way. Some of the results follow.

These compounds were tested against Cytochrome P450 1A2 (Homo sapiens) (UniProt P05177) (assay: Cytochrome panel assay with activity outcomes). Details: recombinant CYP, pro-luciferin dealkylation, luminescence, p450-cyp1a2; series mostly up to 57.1 µM; activity, negative = inhibition: at the top concentration.
% is set by controls: 0 for no effect and ±100 for the full control effect.

Sequence of Cytochrome P450 1A2 (Homo sapiens) (P05177 whole entry, looked up): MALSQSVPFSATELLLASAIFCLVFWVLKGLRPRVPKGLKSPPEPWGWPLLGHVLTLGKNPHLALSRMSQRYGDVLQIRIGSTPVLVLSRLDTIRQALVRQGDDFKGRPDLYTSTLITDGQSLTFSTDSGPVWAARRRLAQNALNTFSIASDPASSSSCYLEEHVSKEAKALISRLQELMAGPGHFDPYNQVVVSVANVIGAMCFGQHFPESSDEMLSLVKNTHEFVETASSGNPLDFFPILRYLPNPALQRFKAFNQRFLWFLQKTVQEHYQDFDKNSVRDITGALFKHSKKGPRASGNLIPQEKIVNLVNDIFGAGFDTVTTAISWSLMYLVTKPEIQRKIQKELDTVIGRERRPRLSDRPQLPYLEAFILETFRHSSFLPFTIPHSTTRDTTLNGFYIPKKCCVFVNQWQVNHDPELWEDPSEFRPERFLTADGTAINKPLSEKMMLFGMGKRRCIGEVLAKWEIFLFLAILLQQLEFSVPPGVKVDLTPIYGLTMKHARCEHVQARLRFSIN

Compound	activity, negative = inhibition	AC50
C=CCn1cc(/C=N\NC(=O)c2cc3c(ccc4ccccc43)o2)c2ccccc21	–	1 µM (active)
Cc1c(C(=O)Nc2ccc(OCc3ccccc3)cc2)cccc1[N+](=O)[O-]	-26.7% (inactive)	–
CS(=O)(=O)N1CCC2(CC1)CN(c1ncccn1)C2	16.3% (inactive)	–
NC(=O)CNCCC(c1ccccc1)c1ccccc1	-4.69% (inactive)	–
CCNc1ccc(Br)cc(C(=O)/C=C/c2ccc3c(c2)OCO3)c1=O	–	22.4 µM (active)
c1cc(CNCCN2CCNCC2)ccn1	-16% [at 11.4 µM] (inactive)	–
COc1ccccc1NC(=O)CN1CCC(C(=O)c2ccc(F)cc2)CC1	–	inactive
CC1(C)N=C(N)N=C(N)N1c1cccc(CSc2ccccc2)c1	-17.2% [at 2.29 µM] (inactive)	–
Cc1cccc(C)c1NC(=O)/C(C#N)=C/c1cccs1	–	12.6 µM (active)
Cc1ccc(C2Nc3ccccc3C(=O)N2Cc2ccco2)cc1 (stereo not given)	–	15.8 µM (active)
CC(=O)N(CC(=O)O)c1ccccc1C(=O)O	1.47% (inactive)	–
CC(C)c1nnc(NC(=O)CCC(=O)N2CCN(c3ccccn3)CC2)s1	-0.62% (inactive)	–
Cc1onc(-c2ccccc2Cl)c1C(=O)NCC(=O)O	-11.5% (inactive)	–
OCCCCNCc1ccc(OCc2ccccc2Cl)cc1	–	5.01 µM (active)
C[C@@H]1C(=O)N(C)C(=O)c2nc[nH]c21	-19.5% (inactive)	–
COc1cccc(N(CC(=O)Nc2cccc(C(C)=O)c2)S(C)(=O)=O)c1	-23.4% (inactive)	–
C/C(CCN1CCc2nc(-c3ccccc3)c(-c3ccccc3)cc2C1)=N\O[C@@H](C)CN1CCCc2nc(C)c(C)cc21	-2.64% [at 11.4 µM] (inactive)	–
O=C(O)c1ccc(C(=O)O)c(C(=O)O)c1.[NH-][C@@H]1CCCC[C@@H]1[NH-].[Pt]	-19% [at 11.4 µM] (inactive)	–
NCCNC(=O)c1ncsc1-c1cccc(F)c1	–	10 µM (active)
CN(C)Cc1ccccc1-c1nc(NC2CC2)c2ccccc2n1	–	5.01 µM (active)
O=C(O)c1c2c(c(O)c3c1CN(C1CCCCC1)CO3)OCN(C1CCCCC1)C2	3.18% [at 11.4 µM] (inactive)	–
O=C(O)/C=C/C(=O)Nc1ccccc1-c1ccccc1	-3.11% (inactive)	–
COc1ccc(-n2c(=O)c(-c3cccc(Cl)c3)nc3cncnc32)cc1	–	1 µM (active)
CS(=O)(=O)Nc1cccc(-c2nccc(-n3ccnc3)n2)c1	–	0.2 µM (active)

Compound	activity, negative = inhibition	AC50
CN(c1ccc(C(=O)NCc2ccccn2)cc1)S(C)(=O)=O	10.6% (inactive)	–
CCOC(=O)C1CCN(C(=O)c2ccccc2NC(C)=O)CC1	6.29% (inactive)	–
COc1ccccc1CNc1ncncc1-c1ccoc1	–	1.26 µM (active)
O=C1O[C@H](CN2CCOCC2)CN1/N=C\c1ccc([N+](=O)[O-])o1	-16.3% [at 25.6 µM] (inactive)	–
CN(C)C=Nc1ccc2nn(-c3ccccc3)nc2c1	–	0.708 µM (active)
Cn1c(=O)c2[nH]c(CCCc3ccc([N+](=O)[O-])cc3)nc2n(C)c1=O	-18.9% [at 11.4 µM] (inactive)	–
CC(C)(C)Cn1nc(-c2ccc(Cl)cc2)c2c(N)ncnc21	–	0.158 µM (active)
CC1Cc2ccccc2N1C(=O)Cn1cc([N+](=O)[O-])cn1 (stereo not given)	-18.3% (inactive)	–
COc1ccc(C(=O)c2c[nH]c(C(=O)NCc3cccs3)c2)cc1	-8.62% (inactive)	–
CCCCCn1c(CN2CCCCC2C)nc2c1c(=O)n(C)c(=O)n2C (stereo not given)	-17% (inactive)	–
O=C(O)C[C@H]1OCC=C2C[N@@+]3([O-])CC[C@]45c6ccccc6N[C@@H]4[C@@H]1[C@H]2C[C@H]53	-14.3% [at 2.29 µM] (inactive)	–
COC(=O)[C@H](Cc1ccccc1)NC(=O)[C@@H](C)CO	-9.35% [at 11.4 µM] (inactive)	–
O=C1OCCC1Sc1nnnn1-c1ccccc1 (stereo not given)	-19.1% (inactive)	–
Cc1nc2ccc(S(=O)(=O)NC(CC(C)C)C(=O)O)cc2s1 (stereo not given)	-5.7% (inactive)	–
FC(F)(F)c1nc2ccccc2nc1N/N=C\c1ccccc1	–	0.562 µM (active)
CN(C)c1cc(-c2cccc(NS(C)(=O)=O)c2)ncn1	–	1.26 µM (active)
O=C(O)/C=C\C(=O)Nc1ncn[nH]1	-8.55% [at 11.4 µM] (inactive)	–
CCOC(=O)c1nc(N)sc1C(=O)OCC	–	7.08 µM (active)
O=[N+]([O-])c1cc(F)c(N2CCOCC2)cc1N1CCCCC1	–	1.26 µM (active)
COc1ccc(CSc2nnnn2C)cc1[N+](=O)[O-]	–	14.1 µM (active)
NS(=O)(=O)c1cc2c(cc1Cl)N[C@@H]([C@@H]1C[C@@H]3C=C[C@H]1C3)NS2(=O)=O	-19.7% (inactive)	–
CN(C(=O)c1ccncc1)c1ccccc1	-13.8% [at 11.4 µM] (inactive)	–
CCOC(=O)N1CCN(C(=O)CNCc2cccs2)CC1	0.601% (inactive)	–
Cc1ccc(COc2ccc(Br)cc2/C=N/O)cc1	–	1.58 µM (active)

Compound	activity, negative = inhibition	AC50
COc1cc(C(=O)NC(=S)Nc2ccc(Cl)c(C(=O)O)c2)cc(OC)c1OC	-16.2% (inactive)	–
COc1cc(C(=O)NCc2cccc3ccccc23)cc(Cl)c1OC	–	10 µM (active)
CCN1CCCCC(=N/O)/C(=N/O)CCCC1	-9.97% [at 11.4 µM] (inactive)	–
O=C(CCc1ccccc1)NNC(=O)c1ccco1	7.32% (inactive)	–
CN(C)c1ccc(/C=C2/C(=O)N(c3ccc([N+](=O)[O-])cc3)N=C2N2CCOCC2)cc1	-19% (inactive)	–
COc1cccc(C(c2c(C)[nH]n(-c3ccccc3)c2=O)c2c(C)[nH]n(-c3ccccc3)c2=O)c1O	–	7.08 µM (active)
CCn1c(SC)nnc1C1CCN(S(=O)(=O)c2ccc(OC)cc2)CC1	3.42% (inactive)	–
CC(O)(CS(=O)(=O)Cc1ccc(Cl)cc1)C(=O)Nc1cccc(C(F)(F)F)c1 (stereo not given)	-29.5% (inactive)	–
CCOc1cc(NC(=O)c2ccccc2[N+](=O)[O-])c(OCC)cc1NC(=O)CC(C)C	-11.8% (inactive)	–
Cc1c(Cl)cccc1NC(=O)c1ccc(-n2ccnc2)nc1	–	0.794 µM (active)
CC(C)=NOCc1ccc(-c2cn([C@@H]3COC[C@@H]3O)nn2)cc1	-5.29% [at 11.4 µM] (inactive)	–
CCCC(=O)n1nc(-c2cccnc2)nc1N	–	5.01 µM (active)
CN(C)Cc1ccccc1-c1nccc(NC2CC2)n1	–	1.58 µM (active)
Cn1c(=O)c2[nH]c(CCCCc3nc4c([nH]3)c(=O)n(C)c(=S)n4C)nc2n(C)c1=S	-13.8% [at 2.29 µM] (inactive)	–
COc1cccc(Nc2nc(-c3ccc(O)cc3)cs2)c1	–	1 µM (active)
Cc1ccc(NC(=S)N2CCN(C3CCCCC3)CC2)cc1	-15.9% (inactive)	–
Brc1[nH]nc2ccccc12	–	1.58 µM (active)
O=S(=O)(c1ccccc1)N1CCC2(CC1)CN(C(c1ccccc1)c1ccccc1)C2	2.71% (inactive)	–
CCC(C)C1NC(=S)N(C2CCCCC2)C1=O (stereo not given)	-15.6% (inactive)	–
CCOc1ccc(N(CC(=O)NCc2ccc(OC)cc2)S(=O)(=O)c2c(C)noc2C)cc1	-6.85% (inactive)	–
O=C1CC(c2ccc(F)cc2)Cc2nc(NCC3CCCO3)ncc21 (stereo not given)	–	22.4 µM (active)
Cc1ccccc1-c1ccc2ncnc(N3CCN(C)CC3)c2c1	–	3.16 µM (active)
COc1ccc(OC)c(NC(=O)c2cc3n(n2)C(C(F)(F)F)CC(c2ccc4c(c2)OCO4)N3)c1 (stereo not given)	–	0.316 µM (active)
COCCNc1ncnc2ccc(-c3ccc(C(=O)N(C)C)cc3)cc12	-19.4% (inactive)	–

Compound	activity, negative = inhibition	AC50
Cc1cc(C2C(C#N)=C(N)Oc3n[nH]c(C)c32)c(C)s1 (stereo not given)	–	15.8 µM (active)
O=C(N/N=C/c1ccncc1)c1cc2c(ccc3ccccc32)o1	–	0.355 µM (active)
Nc1nc(N)[n+]([O-])c(N)c1NCO	-6.17% [at 11.4 µM] (inactive)	–
Fc1ccc(-c2cnc(-c3cccs3)o2)cc1	–	2.82 µM (active)
Cc1ccc2nc(-c3ccc(NC(=O)Cc4cccs4)cc3)[nH]c2c1	–	0.631 µM (active)
Cc1ccc(CSc2nnc([C@@H]3CCCN3)o2)cc1	–	15.8 µM (active)
OC(CNCc1ccc(F)cc1)(c1ccc(F)cc1)c1ccc(F)cc1	4.03% (inactive)	–
CC1CCCN(CCCNC(=O)C2CC(=O)N(c3ccc(F)c(Cl)c3)C2)C1 (stereo not given)	-12.8% (inactive)	–
O=C(Nc1ccc2c(c1)Cc1ccccc1-2)[C@@H]1[C@H](C(=O)O)[C@]2(Cl)C(Cl)=C(Cl)[C@@]1(Cl)C2(Cl)Cl	–	3.16 µM (active)
NS(=O)(=O)c1ccc(NCc2nc3ccccc3[nH]2)cc1	-18.8% [at 2.29 µM] (inactive)	–
FC(F)(F)c1nnc(-c2ccccc2)nc1Sc1ccccc1	–	1.41 µM (active)
O=C(O)CSc1sc(=S)sc1SCC(=O)O	–	12.6 µM (active)
CC(C)COc1ccc(C(=O)Nc2scc(-c3ccc(Cl)cc3Cl)c2C(N)=O)cc1	-16.6% (inactive)	–
O=C(c1cccc(F)c1)N1CCC[C@@]2(CCN(c3cccc(-c4ccccc4)c3)C2)C1	–	15.8 µM (active)
Cc1cnc(CNc2ncncc2-c2ccc(N(C)C)cc2)cn1	–	3.16 µM (active)
C[N+](C)(C)c1cc2c(nn1)Nc1ccccc1S2	–	2 µM (active)
CCc1ccc(C(=O)CN(C#N)c2nc(C)cc(C)n2)cc1	–	15.8 µM (active)
COC(=O)N1CCC2(CC1)CN(C(=O)Nc1cccc(C#N)c1)C2	14.1% (inactive)	–
O=C(OCC(=O)c1ccc([N+](=O)[O-])cc1)/C(=C\c1ccc(Cl)cc1)NC(=O)c1ccccc1	–	12.6 µM (active)
COCCCNC(=O)C1CC(=O)N(CCc2ccc(OC)c(OC)c2)C1 (stereo not given)	–	inactive
CCOC(=O)c1c(C(C)(C)C)oc2ccc(O)cc12	–	0.251 µM (active)
CCCSc1cc(N2CCCC2)nc(-c2ccccc2)n1	–	0.631 µM (active)
COc1ccc(/C(O)=C2/C(=O)C(=O)N(CCN3CCOCC3)C2c2ccc(C)cc2)cc1 (stereo not given)	8.1% (inactive)	–
